The list is not random: actives were taken first. Their share in the collection is about 6.3%.
MPTP block: permeability transition pore inhibition. isolated mouse mitochondria, Ca2+ swelling absorbance, 30 min. inhibition, % at 10 µM. 1.4% of 360,000 active;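 active = inhibition of 50% or more, scaled per plate between neutral and stimulator controls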
tim23-1 inh: growth inhibitors of tim23-1 mutant yeast | 1.3% of 330,000 active | S. cerevisiae tim23-1 growth, BacTiter-Glo luminescence, 24 h | AID 463212 | inhibition, % at 20 µM;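 active = growth inhibition of the mutant yeast at or above 50%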;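 also: temperature-sensitive mutant grown at 25 °C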
TIM10 inh: inhibits growth of TIM10 yeast strain. S. cerevisiae TIM10 strain growth, BacTiter-Glo luminescence, 24 h. inhibition, % at 10 µM. 1.4% of 330,000 active. AID 463195;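 active = inhibition of 40% or more at the single tested concentration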;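 also: wild-type TIM10 isogenic control strain grown at permissive 25 °C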
tim10-1 inh: tim10-1 yeast growth inhibition. S. cerevisiae tim10-1 ts strain growth, BacTiter-Glo, 24 h. inhibition, % at 20 µM. 2.2% of 330,000 active. AID 463190;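 active = inhibition of at least 40%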;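 also: mutant grown at 25 °C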
Mdm2 MdmX PPI: inhibitors of human Mdm2/MdmX interaction; SaOS-2 split-luciferase Mdm2/MdmX complementation, luminescence; inhibition, % at 8 µM; 3% of 330,000 active;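 active = inhibition of at least 50% at 8 µM in the primary screen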
Target sequence (O15151 whole entry, looked up): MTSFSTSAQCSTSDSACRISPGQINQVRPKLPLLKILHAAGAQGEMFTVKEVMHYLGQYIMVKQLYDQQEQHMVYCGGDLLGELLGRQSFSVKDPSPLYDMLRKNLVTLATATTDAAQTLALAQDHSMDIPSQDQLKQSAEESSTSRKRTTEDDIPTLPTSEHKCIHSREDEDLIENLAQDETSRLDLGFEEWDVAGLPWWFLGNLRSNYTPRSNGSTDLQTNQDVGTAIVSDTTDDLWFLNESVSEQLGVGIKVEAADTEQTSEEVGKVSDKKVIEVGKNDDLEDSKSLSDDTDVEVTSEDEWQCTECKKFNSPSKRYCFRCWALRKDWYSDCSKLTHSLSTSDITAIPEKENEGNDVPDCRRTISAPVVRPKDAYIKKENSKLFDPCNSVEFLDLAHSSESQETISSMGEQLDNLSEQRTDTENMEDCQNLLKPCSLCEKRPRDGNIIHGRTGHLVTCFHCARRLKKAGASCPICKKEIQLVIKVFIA
Target sequence (Q00987 whole entry, looked up): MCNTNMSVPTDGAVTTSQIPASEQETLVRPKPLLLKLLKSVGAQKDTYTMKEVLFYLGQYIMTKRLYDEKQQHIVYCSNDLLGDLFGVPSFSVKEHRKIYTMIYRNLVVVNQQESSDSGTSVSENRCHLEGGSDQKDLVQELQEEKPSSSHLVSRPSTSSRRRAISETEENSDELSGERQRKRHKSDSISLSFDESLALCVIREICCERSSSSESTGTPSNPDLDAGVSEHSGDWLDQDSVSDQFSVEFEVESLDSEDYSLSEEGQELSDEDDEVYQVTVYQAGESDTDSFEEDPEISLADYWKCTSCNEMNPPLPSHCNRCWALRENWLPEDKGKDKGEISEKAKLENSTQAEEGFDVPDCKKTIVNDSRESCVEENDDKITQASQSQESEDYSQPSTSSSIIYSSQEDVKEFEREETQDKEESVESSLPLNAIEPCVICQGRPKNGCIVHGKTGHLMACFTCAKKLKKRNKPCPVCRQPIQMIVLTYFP
Mdm2 MdmX conf: confirmation of human Mdm2/MdmX interaction inhibitors; inhibition, % at 8 µM; AID 489028; Mdm2-MdmX binding, luminescent assay; 55% of 10,000 active; shares compounds with Mdm2 MdmX PPI; in the data active = inhibition above about 40%
Full FLuc ctr: inhibits full-length luciferase, flagging false Mdm2/MdmX hits | SaOS-2 full-length luciferase counterscreen, luminescence | AID 504607 | inhibition, % at 8 µM | 77% of 6,200 active | shares compounds with Mdm2 MdmX PPI;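 active = mean inhibition at 8 µM reaching about 37%, which flags the compound as non-specific, limit read from the data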;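 also: p53-null SaOS-2 cells with luciferase driven by a doxycycline-inducible promoter; compound on cells about two nights before reading with doxycycline added after day one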
A number is an active result; – = inactive; · = not tested or not shown.

SMILES	MPTP block	tim23-1 inh	TIM10 inh	tim10-1 inh	Mdm2 MdmX PPI	Mdm2 MdmX conf	Full FLuc ctr
O=C(Nc1cccc(S(=O)(=O)C(F)(F)F)c1)[C@H]1C[C@H](O)[C@@H](CO)O1	–	·	·	·	·	·	·
COc1ccc(-c2cc3c(=O)n(CC(=O)NCc4ccc(Cl)cc4)ncn3n2)cc1	–	–	–	–	64	–	·
CCOC(=O)c1cnc(SCC(=O)Nc2sc(C)c(C)c2C#N)nc1N	–	–	–	–	72	–	·
CC(=O)Nc1ccc(C(=O)Nc2nc(-c3ccccn3)cs2)cc1	–	–	–	–	–	·	·
COC(=O)c1cc(S(=O)(=O)Nc2cc(OC)cc(OC)c2)cn1C	–	–	–	–	–	·	·
CC(C)(C)C(=O)NC1=NCCS1	–	–	–	–	–	·	·
N#Cc1ccc(NC(=O)Cn2cnc([N+](=O)[O-])c2)cc1	–	–	–	–	–	·	·
Cc1ncc(CO)c(/C=N/Nc2ccc(C(F)(F)F)cn2)c1O	–	–	–	–	75	72	–
COc1ccc(-c2csc(NC(=O)CS(=O)(=O)c3ccccc3)n2)cc1OC	–	·	·	·	·	·	·
COC(=O)C1=C(C)N(Cc2ccccc2)C(=NCc2cccc(Cl)c2)N[C@H]1c1ccccc1	–	–	–	–	89	–	·
CC1CCN(CCOCCOc2ccc(Br)cc2Cl)CC1	–	–	–	–	52	–	·
O=C(OCc1ccccc1)N1CCC2CC1c1cc(-c3ccc4c(c3)OCO4)ccc12 (centres undefined)	–	·	·	·	·	·	·
C=CCc1cccc([C@@H]2[C@@H](C)CC[C@H]3C(=O)N4[C@@H](c5cc(OC)c(OC)c(OC)c5)c5[nH]c6ccccc6c5C[C@H]4C(=O)N23)c1	·	–	–	–	71	63	60
O=c1c2[nH]c3ccccc3c2nc2n1CCCS2	–	–	–	–	–	·	·
Cc1ccc(OCC(=O)NNc2c3ccccc3nc3ccccc23)cc1	–	–	–	–	56	–	·
CCC1=Nc2cc(C(=O)NCC3CCCO3)ccc2Sc2ccc(Cl)cc21 (centres undefined)	–	–	–	–	65	55	45
COc1ccc(C2CC(=O)Oc3ccc(OC)cc32)cc1 (centres undefined)	–	–	–	–	–	·	·
CC(C)(C)C(C(Oc1ccc(Cl)cc1)n1cncn1)n1nnnc1C(c1cccc(Cl)c1)N1CCCCC1 (centres undefined)	·	–	–	–	56.8	–	·
O=Cc1ccc(Oc2cc(-c3ccccc3)nc(-c3ccccc3)n2)cc1	–	–	–	–	–	·	·
Cc1cc(C)nc(SCC(=O)c2ccc(F)cc2)n1	–	–	–	–	–	·	·
O=C(OCc1ccc(Br)cc1)c1cnc(Cl)c(Cl)c1	–	–	–	–	69	48	96
COc1ccccc1-c1cc(C2CC2)nc(N)c1C#N	–	–	–	–	–	·	·
Cn1nnc2c[n+](CC(=O)c3ccc4ccccc4c3)cc(Br)c21	–	–	–	–	65	–	63
Cc1ccc2c(c1)/C(=N/N1C(=O)c3ccccc3C1=O)C(=O)N2	–	–	–	–	–	·	·
Cc1ccc(CNC(=O)/C=C/[C@H]2O[C@@H](n3cc(C)c(=O)[nH]c3=O)C[C@@H]2O)o1	–	·	·	·	·	·	·
SMILES	MPTP block	tim23-1 inh	TIM10 inh	tim10-1 inh	Mdm2 MdmX PPI	Mdm2 MdmX conf	Full FLuc ctr
COC(=O)N1C(=O)[C@](c2ccccc2)(C2CCCC2)N1C(=O)OC	–	–	–	–	–	·	·
Cc1cccc(OCC(=O)N2CCc3ccccc3C2)c1C	–	·	·	·	·	·	·
O=C(N/N=C(\CC(=O)c1cccs1)C(F)(F)F)c1ccncc1	–	–	–	–	66	–	·
COc1ccc(N/C(N)=N/c2nc(CSc3nnc(C)s3)cc(=O)[nH]2)cc1	–	–	–	–	52	65	65
Cc1ccc(F)c(S(=O)(=O)NC(=O)C2(C)CCN2C(=O)CC(c2ccccc2)c2ccccc2)c1 (centres undefined)	–	·	·	·	·	·	·
CC(=O)Nc1ccc(Nc2cc(C(C)C)nc3c(-c4ccccc4)c(C)nn23)cc1	–	–	–	–	55	43	54
Cc1ccc(Cn2ccc(NC(=O)c3cc(-c4ccc(Cl)cc4)on3)n2)cc1	–	–	–	–	–	·	·
O=C(NC1CCCC1)c1cnn2c(C(F)(F)F)cc(-c3ccc4c(c3)OCO4)nc12	–	–	–	–	62	–	·
C=CCn1c(SCC(=O)Nc2sccc2C(N)=O)nc2sc(CC)cc2c1=O	–	–	–	–	59	–	74
O=C(CC(Nc1ccc(Cl)cc1Cl)C(=O)O)c1ccccc1 (centres undefined)	–	–	–	–	71.4	79.5	63.4
Cc1cc(C(C)(C)C)c(O)c(C(C)(C)C)c1	–	–	–	–	–	·	·
CCCc1nc2oc3c(NCCCN(C)C)ncnc3c2c2c1CCCC2	–	–	–	–	100	85	52
Cn1cccc1/C=C1\SC(=Nc2ccc(O)cc2)NC1=O	–	–	–	–	68	62	160
COC(=O)/C=C1\OCc2cc(OCc3ccccc3)ccc21	–	·	·	·	·	·	·
Cc1ccc2c(c1)c1c(n2CC(O)Cn2ccnc2C)C(=O)CCC1 (centres undefined)	–	–	–	–	–	·	·
O=C(Nc1ccc(Cl)c(S(=O)(=O)N2CCOCC2)c1)c1n[nH]c(=O)c2ccccc12	–	–	–	–	60	–	·
O=[N+]([O-])c1ccc(Oc2cccc(Br)c2)c2ccncc12	–	–	–	–	58	–	·
COC(=O)N1C(=O)[C@](c2ccc(Cl)cc2)(C(C)C)N1C(=O)OC	–	–	–	–	56	–	51
CCOC(=O)/C=c1\s/c(=C\c2ccc(C#N)cc2)c(=O)n1CC(=O)NCc1ccco1	–	–	–	–	–	·	·
O=C(O)CC/C(=N\NC(=O)c1ccccc1)c1cccs1	–	–	–	–	–	·	·
CC(C)Oc1ccc(C(=O)NC(=S)Nc2ccc(CN3CCOCC3)cc2)cc1	–	–	–	–	–	·	·
CCCC(=O)NC(c1ccc(N(C)C)cc1)c1ccc2cccnc2c1O (centres undefined)	–	–	–	–	80	80	–
CN1CCN(CCCN(Cc2ccco2)C(=S)Nc2ccc(Cl)cc2)CC1	–	–	–	–	–	·	·
COc1ccc(Cn2c(=S)[nH]c3cc(C(=O)NCc4cccnc4)ccc3c2=O)cc1	–	–	–	–	74.3	–	·
COc1ccc(C(=O)NC(=S)NNC(=O)[C@H]2C[C@@H]2c2ccccc2)cc1OC	–	–	–	–	62	–	·
Cc1ccc(N2C(=O)c3cccc4c([N+](=O)[O-])ccc(c34)C2=O)c2cccnc12	–	–	–	–	92	60	60
O=c1cc(Nc2ccc3c(c2)OCO3)[nH]c(=O)n1-c1ccc(Br)cc1	–	–	–	–	–	·	·
CC(=O)N1CCc2c(sc(NC(=O)c3ccc([N+](=O)[O-])o3)c2C(N)=O)C1	–	·	·	·	·	·	·
CC1=Nc2cc(C(=O)NCCCN3CCOCC3)ccc2Sc2c(C)ccc(C)c21	–	–	–	–	66	–	·

High-throughput results (PubChem BioAssay)
